We go through 39 compounds from PubChem BioAssay (EPA / NIEHS).

SMILES strings stand for the structures. Several values for one entry are separate records, joined by “and”; a condition that tells them apart may be missing. Identical values can stand only once. A structure can be active in one record and inactive in another. Activity calls are given as the source filed them. Rule for the calls: active = hit-call score of the fitted dose curve at least 0.9, where 1 is the maximum; inactive = score below 0.9.

Read-out in this assay: ATP-citrate lyase (ACLY), ACLY (gene 47)
Description: LTEA_HepaRG_ACLY: Life Technologies and Expression Analysis (LTEA) Assay for ATP-citrate lyase (ACLY) using HepaRG (AID 2283466). The settings on record: mRNA level, 48 h; actives raise or lower the signal. The procedure:
LTEA_HepaRG is a cell based, multiplexed-readout assay that uses HepaRG, a human liver cell line, with measurements taken at 48 hours after chemical dosing on a 96-well plate.LTEA_HepaRG_ACLY is one of 102 assay component(s) measured in the LTEA HepaRG cell culture assay. It is a marker of Steatosis.Data from the assay component LTEA_HepaRG_ACLY was analyzed into 1 endpoint. This assay endpoint, LTEA_HepaRG_ACLY, was analyzed with bidirectional fitting relative to DMSO as the negative control and baseline of activity. Using a type of inducible reporter, measures of mRNA induction for gain or loss-of-signal activity can be used to understand regulation of transcription factor activity. To generalize the intended target to other relatable targets, this assay endpoint is annotated to the lyase intended target family, where the subfamily is steatosis.
A total of 1060 chemcials from the ToxCast library were tested in eight-point concentration-response experiments. Cell culture and cytotoxicity assays were conducted at Thermo Fisher Scientific's Custom Services facility (Madison, WI). A single lot of human HepaRG cells (Thermo Fisher Scientific, Frederick, MD) was used for the cell culture experiments. 96-well format collagen type I coated plates of human HepaRG cells were prepared using established methods. Briefly, cryopreserved HepaRG cells were thawed, plated at a density of approximately 100,000 cells/well in HepaRG Thaw, Plate, and General Purpose media (HPRG770, Thermo Fisher Scientific), and incubated for 48 hours. 0.5% DMSO was selected as vehicle control to balance the requisite need of DMSO in HepaRG cultures to maintain differentiation (for example, baseline metabolism, proportions of hepatocytes vs. cholangiocytes), while enabling further hepatic receptor pathway activation (for example, PXR and CAR) in response to chemical exposure. 48 hours after plating, the culture medium was replaced with HepaRG Serum-Free Incudtion Media. Cells were exposed to each test chemical in duplicate and maintained in CO2 incubators for another 48 hours. Chemical plates were thawed to room temperature and 200x concentrations of treatment groups were prepared. 8-point conentration-reponse curves were made with the highest exposure at 100 uM, followed by half-log dilutions, all in 0.5% DMSO. Each test plate contained variouse controls, induction positive controls (1mM phenobarbital), cytotoxicity positive controls ([…] aflatoxin B1), vehicle controls (0.5% DMSO), and total lysis controls (0.5% DMSO). Cell morphology images were taken using an Essen IncuCyte FLR automated microscope, with six 96-well plates imaged in about 24 minutes. Images were captured and exported and JPEG files. Spent culture media was transfered to black-well plates for the LDH assay, and remaining media was sorted at -80 C for later use. Cells were treated with RLT buffer and frozen until shipped for gene expression analysis. Total RNA was isolated from the cell suspension in 75 uL of Buffer RLT (Qiagen, Germantown, MD 20874) by Quintiles/Expression Analysis (Durham, NC) using a custom isolation procedure. Total RNA from each plate well was transferred to a preamplification plate. Fluidigm's 96.96 Dynamic ArrayTM (Fluidigm, Amsterdam, the Netherlands) technology was used for gene expression analyses by quantitative reverse transcription polymerase chain reaction (qRT-PCR, performed by Quintiles/Expression Analysis, Durham, NC)89. Standard TaqManTM Assays (Applied Biosystems/ThermoFisher Scientific, Foster City, CA) were used to assess the expression of 93 genes selected based on their selectivity and sensitivity to important hepatic receptors known to be modulated by environmental chemicals; importance in human hepatocyte functionality; and hepatotoxicity. […]
With `CCC(C)(C)C(=O)OC1=C(c2ccc(Cl)cc2Cl)C(=O)OC12CCCCC2`, the compound was classed as inactive.
For orientation: AC50 means the concentration giving half of the maximal activity seen. Turning to `CC(C)(C)C(O)/C(=C\c1ccc(Cl)cc1Cl)n1cncn1` (stereo not given), the AC50 is 88.9 µM (active).
Consider `N#Cc1c(Cl)c(Cl)c(Cl)c(C#N)c1Cl`, for which the compound was called inactive.
On the same count and under the same terms, the value for `COP(=S)(OC)Oc1ccc(SC)c(C)c1` was “inactive”.
For the compound `O=C(O)C(F)(F)C(F)(F)C(F)(F)C(F)(F)C(F)(F)C(F)(F)C(F)(F)F`, the result was inactive.
Same read-out and setting: as for `CCOCN(C(=O)CCl)c1c(C)cccc1CC`, the entry is “inactive”.
On to `O=C(O)CCCOc1ccc(Cl)cc1Cl`, for which the AC50 was 50.8 µM (active).
On the same count and under the same terms, the value for `CC[C@H](C)[C@H]1O[C@]2(C=C[C@@H]1C)C[C@@H]1C[C@@H](C/C=C(\C)[C@@H](O[C@H]3C[C@H](OC)[C@@H](O[C@H]4C[C@H](OC)[C@@H](O)[C@H](C)O4)[C@H](C)O3)[C@@H](C)/C=C/C=C3\CO[C@@H]4[C@H](O)C(C)=C[C@@H](C(=O)O1)[C@]34O)O2` (tested in a mixture with another compound) was 52.2 µM (active).
As to `O=S(=O)(O)C(F)(F)C(F)(F)C(F)(F)C(F)(F)C(F)(F)C(F)(F)C(F)(F)C(F)(F)F`, the AC50 is 50 µM (active) and 9.92 µM (active); the compound was classed as inactive.
On to `O=S1OCC2C(CO1)C1(Cl)C(Cl)=C(Cl)C2(Cl)C1(Cl)Cl` (stereo not given), for which the AC50 was 87.1 µM (active).
The same measure, in the same setting: as for `C[C@H]1[C@H](c2ccc(Cl)cc2)SC(=O)N1C(=O)NC1CCCCC1`, the figure is 79.7 µM (active); as for `CC(C)(C)C(O)C(Oc1ccc(Cl)cc1)n1cncn1` (stereo not given), 73.6 µM (active) and 50 µM (active) and 34.1 µM (active).
With `CN1CSC(=S)N(C)C1`, the compound was called inactive.
In the case of `C#CCN1C(=O)COc2cc(F)c(N3C(=O)C4=C(CCCC4)C3=O)cc21`, the compound was called inactive.
As to `COP(=O)(OC)OC=C(Cl)Cl`, the result was inactive.
Consider `CCCN(CCC)c1c([N+](=O)[O-])cc(C(F)(F)F)cc1[N+](=O)[O-]`, for which the compound was called inactive.
Still for that read-out and setting: as for `Oc1cc(Cl)ccc1Oc1ccc(Cl)cc1Cl`, the entry is “inactive”.
Still for that read-out and setting: as for `CNC(=O)Oc1cccc(N=CN(C)C)c1`, the entry is “inactive”; as for `O=C1c2ccccc2C(=O)N1SC(Cl)(Cl)Cl`, “inactive”.
The same measure, in the same setting: as for `OCCOc1ccccc1`, the entry is “inactive”; as for `Clc1ccccc1-c1nnc(-c2ccccc2Cl)nn1`, “inactive”; as for `COP(=S)(OC)Oc1ccc([N+](=O)[O-])cc1`, “inactive”.
As to `CCCN(CCOc1c(Cl)cc(Cl)cc1Cl)C(=O)n1ccnc1`, the AC50 was 12.5 µM (active).
`O=C(NC(=O)c1c(F)cccc1F)Nc1ccc(OC(F)(F)C(F)OC(F)(F)F)c(Cl)c1` (stereo not given): the concentration at half-maximal activity (AC50) was 25 µM (active).
On to `CC(C)N(C(=O)COc1nnc(C(F)(F)F)s1)c1ccc(F)cc1`, for which the compound was classed as inactive.
Same read-out and setting: as for `Oc1ccc(Cl)cc1Cc1ccccc1`, the entry is “inactive”.
Take `CC1(c2ccc(Oc3ccccc3)cc2)OC(=O)N(Nc2ccccc2)C1=O` (stereo not given): the AC50 was 3.66 µM (active).
On to `N#CN`, for which the compound was classed as inactive.
Consider `Cc1[nH]c(=O)n(C(C)(C)C)c(=O)c1Cl`, for which the call was inactive.
Consider `CNC(=O)/C=C(\C)OP(=O)(OC)OC`, for which the result was inactive.
On the same count and under the same terms, the value for `CC(C)OC(=O)Nc1cccc(Cl)c1` was “inactive”.
As to `CCOC1Oc2ccc(OS(C)(=O)=O)cc2C1(C)C` (stereo not given), the AC50 is 82.6 µM (active).
On to `COc1nn(CSP(=S)(OC)OC)c(=O)s1`, for which the compound was classed as inactive.
The same measure, in the same setting: the value for `CCc1ccc(C(=O)NN(C(=O)c2cc(C)cc(C)c2)C(C)(C)C)cc1` was “inactive”.
Still for that read-out and setting: as for `CCN(CC)C(=O)SCc1ccc(Cl)cc1`, the entry is “inactive”; as for `CC1(C)C(C=C(Cl)Cl)C1C(=O)OC(C#N)c1ccc(F)c(Oc2ccccc2)c1` (stereo not given), “inactive”.
Take `ClC1C(Cl)C(Cl)C(Cl)C(Cl)C1Cl` (stereo not given): the compound was called inactive.
Still for that read-out and setting: as for `CNC(=O)CSP(=S)(OC)OC`, the entry is “inactive”; as for `CCC(C)(NC(=O)c1cc(Cl)c(C)c(Cl)c1)C(=O)CCl` (stereo not given), “inactive”.
